gsp agonist = agonists of gsp mutant (McCune-Albright syndrome) | gsp mutant cells, cAMP HTRF, 30 min | Potency, µM (highest dose often 76.9 µM), for the others: top-dose activation (cAMP increase), usual class: activators | actives 0.13% (n = 340,000) | AID 624287; active = well fitted activation curve with a large enough effect; inconclusive = small, poorly fitted or top-dose-only effect, or another doubt; inactive = no such curve, though single readings can be large or run the other way; cell line not stated here;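 note: phosphodiesterase inhibitor Ro 20-1724 added with compounds to block cAMP breakdown; potency is the fitted concentration of half-maximal effect; nearly all actives have a fitted effect of over 60% in size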
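Cells in DMEM/10% FBS with G418 were pretreated with compounds in DMSO plus […] (300 uM stock) for 30 min at 37C. cAMP was measured by HTRF (cAMP-d2 plus anti-cAMP antibody-K) after 30 min at room temperature.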
gsp antagonist = antagonists of gsp mutant (McCune-Albright syndrome) | gsp-mutant cells, cAMP HTRF, 30 min | Potency, µM (highest dose often 76.9 µM), inactives show at the highest dose activity change, negative = inhibition, hits mostly inhibitors | actives 0.4% (n = 340,000) | AID 624288; calls by dose curve; cell line not stated here;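 note: intracellular cAMP measured with PDE inhibitor Ro 20-1724 present during compound exposure; potency is the fitted concentration of half-maximal effect; % is set by controls: 0 for no effect and ±100 for the full control effect; nearly all actives have a fitted effect of over 65% in size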
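Cells, 2000/well, grown 16–24 h in DMEM 10% FBS with 0.5 mg/ml G418, then compounds plus […] (300 uM addition stock), 30 min at 37C. cAMP read by HTRF (cAMP-d2 and anti-cAMP antibody-K in lysis buffer) after 30 min RT.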
RXFP1 antagonist = blocks the human relaxin receptor RXFP1 | Q9HBX9 | HEK293-RXFP1, relaxin-stimulated cAMP HTRF, 30 min; active compounds read low | activity change, negative = inhibition, % at 57.5 µM | actives 0.59% (n = 350,000);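 active = activity change of -60% or lower, but not beyond a set lower limit; inconclusive = change between -60% and -40%, or beyond the set limit; inactive = change above -40%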; note: % is set by controls: 0 for no effect and ±100 for the full control effect
Target sequence (Q9HBX9 whole entry, looked up): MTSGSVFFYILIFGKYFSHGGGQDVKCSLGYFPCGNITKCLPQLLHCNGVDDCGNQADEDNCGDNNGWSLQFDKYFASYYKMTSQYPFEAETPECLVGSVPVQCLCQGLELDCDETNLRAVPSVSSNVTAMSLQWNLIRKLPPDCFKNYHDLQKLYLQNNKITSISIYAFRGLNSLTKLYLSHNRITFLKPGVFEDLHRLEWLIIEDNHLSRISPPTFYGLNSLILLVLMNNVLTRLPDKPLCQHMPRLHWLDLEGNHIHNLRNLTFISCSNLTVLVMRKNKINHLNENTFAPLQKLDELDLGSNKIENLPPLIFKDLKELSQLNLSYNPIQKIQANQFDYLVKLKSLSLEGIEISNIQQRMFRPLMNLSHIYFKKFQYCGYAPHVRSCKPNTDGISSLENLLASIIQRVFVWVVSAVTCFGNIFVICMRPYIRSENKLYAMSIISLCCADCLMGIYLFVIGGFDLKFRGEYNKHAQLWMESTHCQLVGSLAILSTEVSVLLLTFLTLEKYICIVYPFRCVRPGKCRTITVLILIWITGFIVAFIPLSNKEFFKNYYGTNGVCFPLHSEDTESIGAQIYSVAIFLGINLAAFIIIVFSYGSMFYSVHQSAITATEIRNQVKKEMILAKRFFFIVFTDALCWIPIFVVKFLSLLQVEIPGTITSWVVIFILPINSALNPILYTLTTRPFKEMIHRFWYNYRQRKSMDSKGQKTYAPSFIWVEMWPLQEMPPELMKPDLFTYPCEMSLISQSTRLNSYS
Giardia kill = Giardia lamblia killing; Giardia lamblia trophozoite viability; activity change, % at 7.66 µM, hits read low; actives 0.15% (n = 340,000); in the data active = activity change below about -80%; inconclusive = between about -30% and that limit;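 note: parasites exposed to compound for two days anaerobically before the ATP read; % is set by controls: 0 for no effect and ±100 for the full control effect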
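Luminescent ATP signal served as the viability read-out, measured 15-30 min after adding ATP detection reagent to trophozoites that had been incubated with compounds for 48 hrs at 37 deg C anaerobically at 100 cells/well.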
RXFP1 agonist = activates the human relaxin receptor RXFP1; Q9HBX9; HEK293T-RXFP1 cAMP TR-FRET, 30 min; response scale: percent of porcine relaxin response, buffer zero; Potency, µM (series often up to 57.5 µM), without a hit: at the highest dose activation, actives largely listed as activators; actives 0.3% (n = 370,000); AID 2676; active = well fitted activation curve with a large enough effect; inconclusive = small, poorly fitted or top-dose-only effect; note: potency is the fitted concentration of half-maximal effect; % is set by controls: 0 for no effect and ±100 for the full control effect; nearly all actives have a fitted effect of over 60% in size
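HEK293 cells stably expressing RXFP1, treated 30 min at 37C with compounds plus PDE4 inhibitor Ro 20174; cAMP measured by HTRF TR-FRET. Normalized to buffer and 29 nM porcine relaxin; EC50 by Hill fit.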
Coupling enz = counter-screen for Giardia aldolase inhibitors: coupling enzyme system; coupling enzyme system counterscreen, AmpLite Red fluorescence; activity change, negative = inhibition, % at 58.2 µM, hits read low; actives 0.67% (n = 290,000); AID 2472; in the data active = activity change below about -30%; note: % is set by controls: 0 for no effect and ±100 for the full control effect
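Coupling enzymes only (glyceraldehyde-3-phosphate) + compound, at 57.5 uM final, 10 min RT; add substrate/coupling/AmpLite Red mix, 20 min RT; fluorescence ex 525/em 598 nm. Actives flag coupling-system interference.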
* = called active by the depositor; [ ] = dose if it differs, or a comment. Shown are actives, neighbours in structure and some others; about 1.6% of the full set was active somewhere.

Results for Cc1cc(C)cc(NC(=O)CN2CCc3cc4c(cc3C2C)OCCCO4)c1 (stereo not given) ?
gsp agonist: 0%; gsp antagonist: -13%; RXFP1 antagonist: -62*; Giardia kill: -22; RXFP1 agonist: 1%; Coupling enz: -6

How did CCN1C(=O)S/C(=C/c2cn(C)c3ccccc23)C1=O do in these assays?
gsp agonist: -39%; gsp antagonist: 9%; RXFP1 antagonist: 2; Giardia kill: 23; RXFP1 agonist: -5%; Coupling enz: 1

Results for CC(=O)N1CCC2(CC1)OC(=O)C(C)=C2C(=O)Nc1cccc(Cl)c1C ?
RXFP1 antagonist: -3; RXFP1 agonist: -1%

What do the screens show for `Cc1ncc([N+](=O)[O-])n1CCO`?
gsp antagonist: -5%; RXFP1 antagonist: 31; Giardia kill: inconclusive; RXFP1 agonist: -1%; Coupling enz: 0

What do the screens show for `CCOC(=O)c1c(NC(=O)CSc2n[nH]c(-c3ccco3)n2)sc(C)c1C`?
gsp agonist: 0%; gsp antagonist: 12%; RXFP1 antagonist: -75*; Giardia kill: 10; RXFP1 agonist: -1%; Coupling enz: 4

What do the screens show for `NS(=O)(=O)c1ccc(CCNS(=O)(=O)Cc2ccc(Cl)cc2)cc1`?
gsp agonist: -66%; gsp antagonist: 2%; RXFP1 antagonist: 0; Giardia kill: 1; RXFP1 agonist: -1%; Coupling enz: 0

How did COc1ccc(COC(=O)N/N=C2/C[C@@H](O)[C@@H](O)[C@@H]3[C@@H]4C(=O)N(Cc5ccccc5)C(=O)[C@H]4CC[C@H]23)cc1 do in these assays?
Coupling enz: 3

What do the screens show for `COc1cccc(C2=Nn3c(nnc3-c3ccccc3C)SC2)c1`?
Coupling enz: -32*

What do the screens show for `COc1ccc(OCC(=O)Nc2ccc(C(=O)Nc3ccccc3C(=O)O)cc2)cc1`?
gsp agonist: 16%; gsp antagonist: 40µM*; RXFP1 antagonist: -17; Giardia kill: 12; RXFP1 agonist: 2%; Coupling enz: 9

How did COc1ccc(NC(C)=O)cc1NC(C)C(=O)Nc1ccc(F)cc1 (stereo not given) do in these assays?
gsp agonist: 20%; gsp antagonist: -5%; RXFP1 antagonist: -13; Giardia kill: -25; RXFP1 agonist: 0%; Coupling enz: 2

Results for CCCCCCCCCCCCCCCCCCCCCCCCCCCCCC ?
Coupling enz: 1

What do the screens show for `COc1ccc(C(C)=O)cc1CN1C(=O)NC2(CCCCCCC2)C1=O`?
gsp agonist: 2%[15.4 µM]; gsp antagonist: -1%; RXFP1 antagonist: -14; Giardia kill: -5; RXFP1 agonist: 0%; Coupling enz: 6

How did COc1ccc(CNC(=O)c2ccc3c(c2)nc2n3CCC(C)C2)c(OC)c1 (stereo not given) do in these assays?
RXFP1 antagonist: -18; RXFP1 agonist: 3%

What do the screens show for `O=C1/C(=C/c2ccncc2)SC(=S)N1Cc1ccccc1`?
gsp agonist: 6%[15.4 µM]; gsp antagonist: -15%; RXFP1 antagonist: -99*; Giardia kill: -4; RXFP1 agonist: -1%; Coupling enz: -3

Results for Cc1ccc2sc(N(CCCN(C)C)C(=O)c3ccc(Br)s3)nc2c1C ?
gsp agonist: 5%[15.4 µM]; gsp antagonist: 8%; RXFP1 antagonist: -77*; Giardia kill: 12; RXFP1 agonist: 7%; Coupling enz: 0

Results for Cc1cc(S(=O)(=O)NCCc2ccncc2)cc(C)c1F ?
gsp agonist: 57%[15.4 µM]; gsp antagonist: 12%; RXFP1 antagonist: -7; Giardia kill: -2

Results for COCCn1c(SCc2ccc(C(=O)OC)o2)nc2ccccc2c1=O ?
gsp agonist: -48%; gsp antagonist: -3%; RXFP1 antagonist: -9; Giardia kill: -2; RXFP1 agonist: -1%; Coupling enz: 0

Results for COC(=O)[C@@]1(Cc2ccccc2)[C@H]2c3cc(C(=O)N(C)C)n(Cc4ccc(S(C)(=O)=O)cc4)c3C[C@H]2CN1C(=O)c1ccccc1 ?
Coupling enz: 0

From PubChem BioAssay
